PubChem BioAssay (Tox21)
Results filed as inconclusive are left out. Active and inactive are the calls of the source. Calls come from the whole dose curve; as a rule, active = well fitted inhibition curve with a large enough effect in the signal ratio in the repeat runs (not every such curve was filed as active); inconclusive = weak or mixed curves, or effect the other way; inactive = no such curve, though single readings can be large or run the other way; the % refers to the signal ratio.

These compounds were tested against Vitamin D3 receptor (Homo sapiens) (UniProt P11473) (assay: qHTS assay to identify small molecule antagonists of the vitamin D receptor (VDR) signaling pathway (AID 743223)). Conditions: VDR-UAS-bla HEK293T, beta-lactamase FRET ratio, 16 h; series mostly up to 61 µM.
Vitamin D3 receptor (Homo sapiens), sequence (P11473 whole entry, looked up): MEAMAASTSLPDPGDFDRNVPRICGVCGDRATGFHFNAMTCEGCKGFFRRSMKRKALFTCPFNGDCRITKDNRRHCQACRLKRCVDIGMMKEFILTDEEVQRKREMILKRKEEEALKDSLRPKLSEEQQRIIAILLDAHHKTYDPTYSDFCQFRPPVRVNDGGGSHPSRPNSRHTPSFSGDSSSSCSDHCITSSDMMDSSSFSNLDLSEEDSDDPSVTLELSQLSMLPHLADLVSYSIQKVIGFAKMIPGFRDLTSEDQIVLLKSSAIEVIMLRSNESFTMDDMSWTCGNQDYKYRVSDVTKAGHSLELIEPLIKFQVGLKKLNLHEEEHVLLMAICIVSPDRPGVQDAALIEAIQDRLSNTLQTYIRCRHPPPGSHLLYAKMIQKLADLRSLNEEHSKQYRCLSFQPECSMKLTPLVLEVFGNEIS
Description: U.S. Tox21 Program National Center for Advancing Translational Sciences [NCATS] NIH Chemical Genomics Center [NCGC] U.S. Environmental Protection Agency [EPA] National Institutes of Environmental Health Sciences [NIEHS] National Toxicology Program [NTP] U.S. Food and Drug Administration [FDA] Tox21 Assay Overview: The vitamin D receptor (VDR), a member of nuclear hormone receptor superfamily, plays a critical role in calcium homeostasis and bone metabolism. It is also involved in cell differentiation and growth, and thrombogenicity.
Tox21 Assay Protocol Summary: VDR-bla cells were dispensed at 2,000 cells/5 uL of assay medium per well into black wall/clear-bottom 1536-well plates using a Multidrop Combi (Thermo Fisher Scientific, Waltham, MA) dispenser. After the assay plates were incubated at a 37C and 5% CO2 for 4 h, 23 nL of compounds dissolved in DMSO, positive controls or DMSO only was transferred to the assay plate by a Pintool station (Kalypsys, San Diego, CA), followed by addition of 1 uL of 1alpha, 25-Dihydroxy Vitamin D3 (3 nM, final concentration in the wells) using a Bioraptr Flying Reagent Dispenser (FRD) workstation (Beckman Coulter, Indianapolis, IN). The plates were incubated at 37C and 5% CO2 for 16 h, and then 1 uL of LiveBLAzerTM B/G FRET substrate was added using a Bioraptr FRD. The plates were incubated at room temperature for 2 h and fluorescence intensity was measured by an Envision plate reader (PerkinElmer, Shelton, CT).
With `COc1ccc(Nc2ccc(OC)cc2)cc1` the outcome was “inactive”.
With `COc1cc(C)ccc1C(C)C` the outcome was “inactive”.
With `Cc1cccc(C)c1NC(=O)CN1CCCCCC1` the outcome was “inactive”.
For `O=C(CCCl)NCc1ccccc1`, the outcome was “inactive”.
In the case of `O=S(=O)(O)C(F)(F)F`, the outcome is reported as “inactive”.
`C[C@]12C(=O)OC(=O)[C@H]1[C@H]1C=C[C@@H]2C1` was tested, and the outcome was “inactive”.
In the case of `NS(=O)(=O)c1cc(-c2nn[nH]n2)c(NCc2cccs2)cc1Cl`, the outcome is reported as “inactive”.
For `O=C1CCC(C2CCCCC2)CC1`, the outcome was “inactive”.
For `O=C(O)c1cccc(Cl)c1Cl`, the outcome was “inactive”.
In the case of `CCCCCCCCOC(=O)CCCCCCCCC(=O)OCCCCCCCC`, the outcome is reported as “inactive”.
`CC(C)NCC(O)COc1ccc(CCOCC2CC2)cc1` (stereo not given) was tested, and the outcome was “inactive”.
For `CCCCCOc1ccc(C2SC(=O)NC2=O)cc1OCC` (stereo not given), the outcome was “inactive”.
With `CCc1cc(Cl)c(OC)c(C(=O)NC[C@@H]2CCCN2CC)c1O` the outcome was “inactive”.
`CCOC(=O)COc1ccc2c(c1)CC(NCC(O)c1cccc(Cl)c1)CC2` (stereo not given) was tested, and the outcome was “inactive”.
For `CCCCC(=O)O[C@]1(C(=O)CO)[C@H](C)C[C@H]2[C@@H]3CCC4=CC(=O)C=C[C@]4(C)[C@@]3(F)[C@@H](O)C[C@@]21C`, the outcome was “inactive”.
In the case of `FC(F)(F)C(F)(F)C(F)(F)C(F)(F)C(F)(F)C(F)(F)C(F)(F)C(F)(F)Br`, the outcome is reported as “inactive”.
With `CCCCCCCOC(=O)CCC` the outcome was “inactive”.
For `O=c1[nH]c(=O)n([C@H]2C[C@H](O)[C@@H](CO)O2)cc1C(F)(F)F`, the outcome was “inactive”.
In the case of `O=C(Cl)c1cccc([N+](=O)[O-])c1`, the outcome is reported as “inactive”.
In the case of `COC(=O)/C=C(/C)N`, the outcome is reported as “inactive”.
For `CCN(CCCc1ccccc1)CCCc1ccccc1`, the outcome was “inactive”.
With `CC/C=C\CCOC(=O)C(C)C` the outcome was “inactive”.
For `COc1ccc2nc(NC(=O)Nc3ccccc3)sc2c1`, the outcome was “inactive”.
In the case of `CNCCC(Oc1ccccc1OC)c1ccccc1` (stereo not given), the outcome is reported as “inactive”.
In the case of `C/C(=N\O)[C@@H](C)NCC(C)(C)CN[C@H](C)/C(C)=N/O`, the outcome is reported as “inactive”.
In the case of `OCCN(CCO)CCN(CCO)CCO`, the outcome is reported as “inactive”.
For `CCCCCCCCCC/C=C/C#N`, the outcome was “inactive”.
With `CN1CCN(c2c(F)cc3c(=O)c(C(=O)O)cn(CCF)c3c2F)CC1` the outcome was “inactive”.
For `O=C1C=CC(=O)O1`, the outcome was “inactive”.
`CCCC(CCC)(C(=O)OCC)C(=O)OCC` was tested, and the outcome was “inactive”.
For `CCC/C=C/CO`, the outcome was “inactive”.
`CCOC(=O)[C@H](CCc1ccccc1)N[C@@H](C)C(=O)N1Cc2cc(OC)c(OC)cc2C[C@H]1C(=O)O` was tested, and the outcome was “inactive”.
With `Clc1cccc(-c2cc(Cl)cc(Cl)c2)c1` the outcome was “inactive”.
With `FC(F)(F)c1ccccc1` the outcome was “inactive”.
With `CN1CCN(c2c(F)cc3c(=O)c(C(=O)O)cn4c3c2SCC4)CC1` the outcome was “inactive”.
`CCN(O)CC` was tested, and the outcome was “inactive”.
With `OCCN1CCN(CCO)CC1` the outcome was “inactive”.
For `NC/C=C/C(=O)O`, the outcome was “inactive”.
For `C=Cc1ccccc1`, the outcome was “inactive”.
For `CC(=O)N[C@@H](CC(C)C)C(=O)O`, the outcome was “inactive”.
